Assay results from PubChem BioAssay (NCATS).
Records with an inconclusive call do not appear. A call without a number means that no potency is given here. Values without a mark were called inactive. The source made the active and inactive calls. Calls follow the shape of the dose curve; as a rule, active = well fitted cell-killing curve with a large enough effect; inconclusive = small, poorly fitted or top-dose-only effect; inactive = no such curve, though single readings can be large or run the other way.

Test: qHTS of pediatric cancer cell lines to identify multiple opportunities for drug repurposing: Primary screen for Rh30 cells (AID 1347107); also: nearly all actives have a fitted effect of over 75% in size
Conditions: Rh30 rhabdomyosarcoma viability, CellTiter-Glo luminescence, 48 h; series mostly up to 46 µM
Text: Drug repurposing or repositioning has been offered as a strategy for drug development in oncology programs. This approach has special potential for childhood cancers and other rare or orphan diseases, where the expected return on new drug development has been a disincentive to pharmaceuticals.
In this project we exploit the poly-pharmacology of drugs to discover new indications via phenotypic screening of a panel of 19 well-characterized cell lines derived from solid tumors seen in children and adolescents. The goal is to identify approved drugs with previously unrecognized anticancer properties that has the potential to reveal new mechanisms and biological processes involved in carcinogenesis or drug resistance. We employed a titration-based paradigm (quantitative high-throughput screening or qHTS), where all compounds were tested at multiple concentrations for their effect on cell viability. Concentration-response curves (CRCs) were derived directly from the primary screen, and both potency and efficacy values were used to identify compounds with robust bioactivity profiles. We screened the NIH Chemical Genomics Center (NCGC) Pharmaceutical Collection (NPC) and Mechanism Interrogation Plate (MIPE) small molecule collections of approved and investigational compounds against these cell lines; and measured metabolically active cells after 48 hours of compound treatment as a proxy for cell viability.
Assay Submitter: Nathalia J. Martinez, National Center for Advancing Translational Sciences, National Institutes of Health, Rockville, MD, USA; email: natalia.martinez@nih.gov
[1] Shen, M et al. Quantitative high-throughput phenotypic screening of pediatric cancer cell lines identifies multiple opportunities for drug repurposing. Oncotarget 2017 Dec 19;9(4):4758-4772. PMID 29435139.
The cells were obtained from University of North Carolina (UNC), Pediatric Preclinical Testing Program (PPT), and Coriell Institute (CI).
qHTS cell viability assay:
Cells were assayed in growth media at a density of 500-1,000 cells/well. Five microliters of cells were dispensed into 1,536-well, white, solid-bottom, TC-treated plates (Greiner Bio One) using a multidrop dispenser and incubated at 37 degrees C, 5% CO2, under a humidified atmosphere for 5 hours. Twenty-three nanoliters of compounds and controls (neutral control DMSO or positive control bortezomib at final concentration of 2.3 µM) were subsequently transferred by Kalypsys pintool. For primary screens, the MIPE collection was tested at 11-point dilutions (final concentrations range from 0.78 nM to 46 µM) and the NPC collection at 8-point dilutions (final concentrations range from 0.59 nM to 46 µM). Compounds tested in follow-up screens were assayed at 11-point dilutions. Cells were incubated for 48 hours, followed by addition of 3 µL of CellTiter-Glo (Promega). After a 15 min incubation at room temperature, samples were analyzed for luminescence intensity using a ViewLux High-throughput CCD imager equipped with clear filters.
Potency is read from the fitted curve at half-maximal effect.

SMILES	Potency	activity change, negative = cytotoxic
CNC(=O)c1ccc(N2C(=S)N(c3cnc(C#N)c(C(F)(F)F)c3)C(=O)C23CCC3)cc1F	1.66 µM (active)	
COc1ccc(CC2c3cc(OC)c(OC)cc3CC[N+]2(C)CCC(=O)OCCCCCOC(=O)CC[N+]2(C)CCc3cc(OC)c(OC)cc3C2Cc2ccc(OC)c(OC)c2)cc1OC (stereo not given)		18.3% [at 9.22 µM]
O=C(O)CCCc1c[nH]c2ccccc12	inactive	
CCCCN1CCC(CNC(=O)c2c3n(c4ccccc24)CCCO3)CC1	inactive	
CC(C)c1cc(-c2n[nH]c(=O)n2-c2ccc3c(ccn3C)c2)c(O)cc1O	inactive	
Cc1cn(-c2cc(NC(=O)c3ccc(C)c(Nc4nccc(-c5cccnc5)n4)c3)cc(C(F)(F)F)c2)cn1	inactive	
Cc1nc2ccc(CN(C)c3ccc(C(=O)N[C@@H](CCC(=O)O)C(=O)O)s3)cc2c(=O)[nH]1	inactive	
CN1CCN(c2cc(C(=O)Nc3ccc4c(c3)-c3c(c(C(N)=O)nn3-c3ccc(F)cc3)CC4)c(Cl)cn2)CC1	16.6 µM (active)	
C=CC(=O)Nc1cccc(Oc2nc(Nc3ccc(N4CCN(C)CC4)cc3)ncc2Cl)c1	18.7 µM (active)	
Nc1ccc(S(=O)(=O)Nc2ncccn2)cc1	inactive	
CNC(=O)c1c(F)cccc1Nc1nc(Nc2cc3c(cc2OC)CCN3C(=O)CN(C)C)nc2[nH]ccc12	2.96 µM (active)	
COc1cccc(Nc2c(C(N)=O)cnc3c(C)cc(S(=O)(=O)c4cccc(C(=O)N(C)C)c4)cc23)c1	inactive	
C[C@]12CC[C@H](O)CC1=CCC1C2CC[C@]2(C)C(n3cnc4ccccc43)=CCC12 (stereo not given in full)	inactive	
CCN(CC)CCNC(=O)c1ccc2nc(-c3ccccc3)c(-c3ccc(CN4CCC(n5c(=O)[nH]c6ccccc65)CC4)cc3)nc2c1	18.7 µM (active)	
CC(C)(C)OC(=O)Nc1ccc(-c2cc(C(=O)NCCCCCCC(=O)NO)no2)cc1	7.43 µM (active)	
c1nc2nc(Nc3ccc(N4CCOCC4)cc3)nc(NC3CCCCC3)c2[nH]1	11.8 µM (active)	
COc1cc2c(Oc3ccc(NC(=O)C4(C(=O)Nc5ccc(F)cc5)CC4)cc3F)ccnc2cc1OCCCN1CCOCC1	5.9 µM (active)	
CC(C)(C)c1cc(NC(=O)Nc2ccc(-c3cn4c(n3)sc3cc(OCCN5CCOCC5)ccc34)cc2)no1	inactive	
CC(C)c1nn(-c2c(Cl)cccc2Cl)c2nc(Cc3ccc(OCCO)cc3)[nH]c(=O)c12	inactive	
NC(=O)Nc1cc(-c2cccc(F)c2)sc1C(=O)N[C@H]1CCCNC1	0.833 µM (active)	

SMILES	Potency	activity change, negative = cytotoxic
CNc1nccc(-c2cccnc2Oc2cc(C(=O)Nc3cccc(C(F)(F)F)c3)ccc2C)n1	inactive	
Fc1cc(-c2cccc3ncc(-c4cnn(C5CCNCC5)c4)nc23)cc(F)c1CN1CCOCC1	23.5 µM (active)	
COc1c(N2C[C@@H]3CCCN[C@H]3C2)c(F)cc2c(=O)c(C(=O)O)cn(C3CC3)c12	inactive	
Cc1cc(Nc2cc(CN3CCOCC3)c3nc(C)c(Cc4ccc(Cl)cc4F)n3n2)n[nH]1	14.8 µM (active)	
Nc1cc(C(F)(F)F)c(-c2cc(N3CCOCC3)nc(N3CCOCC3)n2)cn1	11.8 µM (active)	
CC1(C)OC2=C(C(=O)c3ccccc3C2=O)[C@H](NCc2ccccc2)[C@H]1O	5.9 µM (active)	
C[C@H]1C[C@@H]2[C@@H]([C@@H](O)C[C@@]3(C)[C@H]2CC[C@]3(O)C(=O)CO)[C@@]2(C)C=CC(=O)C=C12	inactive	
O=C1CCC[C@@H]2[C@H]3CCC[N+]4([O-])CCC[C@@H](CN12)[C@@H]34 (stereo not given in full)	inactive	
C1Cc2[nH]nc(-c3nn[nH]n3)c2C1	inactive	
CNC(=O)c1ccccc1Nc1nc(Nc2ccc(N3CCOCC3)cc2OC)ncc1Cl	1.32 µM (active)	
O=c1[nH]nc(Sc2ncc([N+](=O)[O-])s2)n1-c1ccc2c(c1)OCCO2	10.5 µM (active)	
Nc1ccn([C@@H]2CS[C@H](CO)O2)c(=O)n1	inactive	
CC(C)(C)c1cc(C(C)(C)C)c(NC(=O)c2c[nH]c3ccccc3c2=O)cc1O	inactive	
O=C(c1cncc(Br)c1)N1CCC(N2CCCC2)CC1	inactive	
CC(C)c1cc(C(=O)N2Cc3ccc(CN4CCN(C)CC4)cc3C2)c(O)cc1O	inactive	
CC[C@H]1CN2CCc3cc(OC)c(OC)cc3[C@H]2C[C@@H]1C[C@@H]1NCCc2cc(OC)c(OC)cc21	inactive	
CCC(=C(c1ccccc1)c1ccc(OCCN(C)C)cc1)c1ccccc1	inactive	
COc1ccc(C=Cc2cc(OC)c(OC)c(OC)c2)cc1O	inactive	
Nc1nc(Nc2ccc(S(N)(=O)=O)cc2)nn1C(=O)c1c(F)cccc1F	inactive	
CCn1nnc2c(N3CCOCC3)nc(-c3ccc(NC(=O)Nc4ccc(C(=O)N5CCN(C)CC5)cc4)cc3)nc21	7.43 µM (active)	
